Test results published in the supplement of paper PMC7411054.

Tests used:
Assay in all cases: phenotypically active (imaging signature differs from DMSO and reproducible) at any of 0.3-9 uM (binary (1 = active, 0 = inactive)); higher = active
Conditions in all cases: treatment time: 24 h
A549-ACTB-RAB5A = system: A549-ACTB-RAB5A
Outline: (§1)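 Four wells per concentration (0.3, 1, 3 or 9 µM) were treated for 24 h in each of fifteen gene-edited reporter lines from A549, HepG2 and WPMY1 cells, then imaged live. After normalising live-cell features to solvent control wells, deviation was defined as ≥3 of 4 wells lying past the 95th percentile of control Euclidean distances. Reproducibility was defined as a median replicate Pearson correlation above the 95th percentile of non-replicates. Both had to hold for phenotypic activity.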

A549-CANX-COX4 = system: A549-CANX-COX4
Outline: as §1

A549-GM130-SQSTM1 = system: A549-GM130-SQSTM1
Outline: as §1

A549-TP53BP1-CLTA = system: A549-TP53BP1-CLTA
Outline: as §1

A549-TUBA1B-RELA = system: A549-TUBA1B-RELA
Outline: as §1

HepG2-ACTB-RAB5A = system: HepG2-ACTB-RAB5A
Outline: as §1

HepG2-CANX-COX4 = system: HepG2-CANX-COX4
Outline: as §1

HepG2-GM130-SQSTM1 = system: HepG2-GM130-SQSTM1
Outline: as §1

HepG2-TP53BP1-CLTA = system: HepG2-TP53BP1-CLTA
Outline: as §1

HepG2-TUBA1B-RELA = system: HepG2-TUBA1B-RELA
Outline: as §1

WPMY1-ACTB-RAB5A = system: WPMY1-ACTB-RAB5A
Outline: as §1

WPMY1-CANX-COX4 = system: WPMY1-CANX-COX4
Outline: as §1

WPMY1-GM130-SQSTM1 = system: WPMY1-GM130-SQSTM1
Outline: as §1

WPMY1-TP53BP1-CLTA = system: WPMY1-TP53BP1-CLTA
Outline: as §1

WPMY1-TUBA1B-RELA = system: WPMY1-TUBA1B-RELA
Outline: as §1

Measured: phenotypically active

O=C(O)c1c(Sc2ccccc2)c2cc(Cl)ccc2n1Cc1ccc(Cl)cc1
inactive: A549-ACTB-RAB5A 0 | A549-CANX-COX4 0 | A549-GM130-SQSTM1 0 | A549-TP53BP1-CLTA 0 | A549-TUBA1B-RELA 0 | HepG2-ACTB-RAB5A 0 | HepG2-CANX-COX4 0 | HepG2-GM130-SQSTM1 0 | HepG2-TP53BP1-CLTA 0 | HepG2-TUBA1B-RELA 0 | WPMY1-ACTB-RAB5A 0 | WPMY1-CANX-COX4 0 | WPMY1-GM130-SQSTM1 0 | WPMY1-TP53BP1-CLTA 0 | WPMY1-TUBA1B-RELA 0

O=C1NC(=O)C(c2ccccc2)(c2ccccc2)N1 [phenytoin]
inactive: A549-ACTB-RAB5A 0 | A549-CANX-COX4 0 | A549-GM130-SQSTM1 0 | A549-TP53BP1-CLTA 0 | A549-TUBA1B-RELA 0 | HepG2-ACTB-RAB5A 0 | HepG2-CANX-COX4 0 | HepG2-GM130-SQSTM1 0 | HepG2-TP53BP1-CLTA 0 | HepG2-TUBA1B-RELA 0 | WPMY1-ACTB-RAB5A 0 | WPMY1-CANX-COX4 0 | WPMY1-GM130-SQSTM1 0 | WPMY1-TP53BP1-CLTA 0 | WPMY1-TUBA1B-RELA 0

N[C@@H](CSC(c1ccccc1)(c1ccccc1)c1ccccc1)C(=O)O [S-Trityl-L-cysteine]
inactive: A549-ACTB-RAB5A 0 | A549-CANX-COX4 0 | A549-GM130-SQSTM1 0 | A549-TP53BP1-CLTA 0 | A549-TUBA1B-RELA 0 | HepG2-ACTB-RAB5A 0 | HepG2-CANX-COX4 0 | HepG2-GM130-SQSTM1 0 | HepG2-TP53BP1-CLTA 0 | HepG2-TUBA1B-RELA 0 | WPMY1-ACTB-RAB5A 0 | WPMY1-CANX-COX4 0 | WPMY1-GM130-SQSTM1 0 | WPMY1-TP53BP1-CLTA 0 | WPMY1-TUBA1B-RELA 0

COc1ccc(C(=O)C2CCN(CC(=O)N(Cc3nc4c(c(=O)[nH]3)COCC4)CC3CC3)CC2)cc1
inactive: A549-ACTB-RAB5A 0 | A549-CANX-COX4 0 | A549-GM130-SQSTM1 0 | A549-TP53BP1-CLTA 0 | A549-TUBA1B-RELA 0 | HepG2-ACTB-RAB5A 0 | HepG2-CANX-COX4 0 | HepG2-GM130-SQSTM1 0 | HepG2-TP53BP1-CLTA 0 | HepG2-TUBA1B-RELA 0 | WPMY1-ACTB-RAB5A 0 | WPMY1-CANX-COX4 0 | WPMY1-GM130-SQSTM1 0 | WPMY1-TP53BP1-CLTA 0 | WPMY1-TUBA1B-RELA 0

Nc1nnc(-c2cccc(Cl)c2Cl)c(N)n1 [lamotrigine]
inactive: A549-ACTB-RAB5A 0 | A549-CANX-COX4 0 | A549-GM130-SQSTM1 0 | A549-TP53BP1-CLTA 0 | A549-TUBA1B-RELA 0 | HepG2-ACTB-RAB5A 0 | HepG2-CANX-COX4 0 | HepG2-GM130-SQSTM1 0 | HepG2-TP53BP1-CLTA 0 | HepG2-TUBA1B-RELA 0 | WPMY1-ACTB-RAB5A 0 | WPMY1-CANX-COX4 0 | WPMY1-GM130-SQSTM1 0 | WPMY1-TP53BP1-CLTA 0 | WPMY1-TUBA1B-RELA 0

O=C1CC(c2ccc(O)cc2)Oc2cc(O)cc(O)c21 (stereo not given) [Naringenine]
inactive: A549-ACTB-RAB5A 0 | A549-CANX-COX4 0 | A549-GM130-SQSTM1 0 | A549-TP53BP1-CLTA 0 | A549-TUBA1B-RELA 0 | HepG2-ACTB-RAB5A 0 | HepG2-CANX-COX4 0 | HepG2-GM130-SQSTM1 0 | HepG2-TP53BP1-CLTA 0 | HepG2-TUBA1B-RELA 0 | WPMY1-ACTB-RAB5A 0 | WPMY1-CANX-COX4 0 | WPMY1-GM130-SQSTM1 0 | WPMY1-TP53BP1-CLTA 0 | WPMY1-TUBA1B-RELA 0

c1ccc(CC2=NCCN2)cc1 [tolazoline]
inactive: A549-ACTB-RAB5A 0 | A549-CANX-COX4 0 | A549-GM130-SQSTM1 0 | A549-TP53BP1-CLTA 0 | A549-TUBA1B-RELA 0 | HepG2-ACTB-RAB5A 0 | HepG2-CANX-COX4 0 | HepG2-GM130-SQSTM1 0 | HepG2-TP53BP1-CLTA 0 | HepG2-TUBA1B-RELA 0 | WPMY1-ACTB-RAB5A 0 | WPMY1-CANX-COX4 0 | WPMY1-GM130-SQSTM1 0 | WPMY1-TP53BP1-CLTA 0 | WPMY1-TUBA1B-RELA 0

CC[N+](CC)(CC)CCC(O)(c1ccccc1)C1CCCCC1 (stereo not given) [tridihexethyl]
inactive: A549-ACTB-RAB5A 0 | A549-CANX-COX4 0 | A549-GM130-SQSTM1 0 | A549-TP53BP1-CLTA 0 | A549-TUBA1B-RELA 0 | HepG2-ACTB-RAB5A 0 | HepG2-CANX-COX4 0 | HepG2-GM130-SQSTM1 0 | HepG2-TP53BP1-CLTA 0 | HepG2-TUBA1B-RELA 0 | WPMY1-ACTB-RAB5A 0 | WPMY1-CANX-COX4 0 | WPMY1-GM130-SQSTM1 0 | WPMY1-TP53BP1-CLTA 0 | WPMY1-TUBA1B-RELA 0

CC1=CC(=O)CC(C)(C)C1(O)/C=C/C(C)=C\C(=O)O (mixture of isomers) [(+/-)-2-cis-4-trans-Abscisic acid]
inactive: A549-ACTB-RAB5A 0 | A549-CANX-COX4 0 | A549-GM130-SQSTM1 0 | A549-TP53BP1-CLTA 0 | A549-TUBA1B-RELA 0 | HepG2-ACTB-RAB5A 0 | HepG2-CANX-COX4 0 | HepG2-GM130-SQSTM1 0 | HepG2-TP53BP1-CLTA 0 | HepG2-TUBA1B-RELA 0 | WPMY1-ACTB-RAB5A 0 | WPMY1-CANX-COX4 0 | WPMY1-GM130-SQSTM1 0 | WPMY1-TP53BP1-CLTA 0 | WPMY1-TUBA1B-RELA 0

COc1c2occc2cc2ccc(=O)oc12 [methoxsalen]
inactive: A549-ACTB-RAB5A 0 | A549-CANX-COX4 0 | A549-GM130-SQSTM1 0 | A549-TP53BP1-CLTA 0 | A549-TUBA1B-RELA 0 | HepG2-ACTB-RAB5A 0 | HepG2-CANX-COX4 0 | HepG2-GM130-SQSTM1 0 | HepG2-TP53BP1-CLTA 0 | HepG2-TUBA1B-RELA 0 | WPMY1-ACTB-RAB5A 0 | WPMY1-CANX-COX4 0 | WPMY1-GM130-SQSTM1 0 | WPMY1-TP53BP1-CLTA 0 | WPMY1-TUBA1B-RELA 0

C=C(C)[C@@H]1CC[C@]2(C(=O)O)CC[C@]3(C)[C@H](CC[C@@H]4[C@@]5(C)CC[C@H](O)C(C)(C)[C@@H]5CC[C@]43C)[C@@H]12 [betulinic-acid]
inactive: A549-ACTB-RAB5A 0 | A549-CANX-COX4 0 | A549-GM130-SQSTM1 0 | A549-TP53BP1-CLTA 0 | A549-TUBA1B-RELA 0 | HepG2-ACTB-RAB5A 0 | HepG2-CANX-COX4 0 | HepG2-GM130-SQSTM1 0 | HepG2-TP53BP1-CLTA 0 | HepG2-TUBA1B-RELA 0 | WPMY1-ACTB-RAB5A 0 | WPMY1-CANX-COX4 0 | WPMY1-GM130-SQSTM1 0 | WPMY1-TP53BP1-CLTA 0 | WPMY1-TUBA1B-RELA 0
